“And” between values parts separate entries of the source, which are not always exact repeats. Equal entries are not always repeated. Inconclusive results are not listed. A call without a number means that no potency is given here. A number with no mark means an inactive call. The source made the active and inactive calls. The call rests on the fitted dose curve; in most records, active means well fitted curve in the direction sought with a large enough effect; inconclusive means small, poorly fitted or top-dose-only effect, or another doubt; inactive means no such curve, though single readings can be large; an effect the other way counts as inactive or inconclusive.
How the values were obtained:
[1] = molecular target: Cellular tumor antigen p53 (Homo sapiens) (UniProt P04637); assay: Primary qHTS for small molecule compounds that upregulate eGFP-tagged delta133p53alpha (in N-terminal) cells. (AID 2060322); conditions: NCI-H358 eGFP-delta133p53alpha fluorescence, 24 h; activation: hits give high values; further: nearly all actives have a fitted effect of over 75% in size; further: potency means the concentration at half of the fitted maximal effect;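 on activation: cells pre-induced with doxycycline then dosed without doxycycline; series mostly up to about 56 µM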
Chain of Cellular tumor antigen p53 (Homo sapiens) (P04637 whole entry, looked up): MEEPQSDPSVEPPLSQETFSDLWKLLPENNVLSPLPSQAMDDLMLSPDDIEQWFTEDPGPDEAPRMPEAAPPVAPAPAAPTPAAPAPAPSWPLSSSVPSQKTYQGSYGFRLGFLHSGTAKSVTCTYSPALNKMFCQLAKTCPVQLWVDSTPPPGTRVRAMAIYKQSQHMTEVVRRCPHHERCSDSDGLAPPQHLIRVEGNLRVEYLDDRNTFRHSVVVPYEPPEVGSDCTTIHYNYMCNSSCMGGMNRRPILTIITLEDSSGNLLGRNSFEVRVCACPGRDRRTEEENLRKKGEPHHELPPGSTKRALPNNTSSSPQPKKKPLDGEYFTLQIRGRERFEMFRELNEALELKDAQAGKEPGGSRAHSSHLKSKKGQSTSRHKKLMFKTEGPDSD
In short: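 NCI-H358 cells pre-induced 24 h with 10 ng/ml doxycycline for eGFP-delta133p53alpha, plated dox-free and exposed 24 h at 37C to titrated compounds. Fixed, Hoechst-stained; gated GFP peak intensity by laser scanning cytometry, normalized to DMSO (0%) and 57.5 uM 5-azacytidine (100%).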

[2] = molecular target: Aldehyde dehydrogenase, mitochondrial (Homo sapiens) (UniProt P05091); assay: qHTS for Inhibitors of the Aldehyde Dehydrogenase Family (ALDH2) Primary screen (AID 2061308); further: nearly all actives have a fitted effect of over 55% in size
[3] = molecular target: Retinaldehyde dehydrogenase 3 (Homo sapiens) (UniProt P47895); assay: qHTS for Inhibitors of the Aldehyde Dehydrogenase Family (ALDH1A3) Primary screen (AID 2061315)

SMILES | activation [1] | Potency [2] | Potency [3] | Potency [1] | activity change, negative = inhibition [2] | activity change, negative = inhibition [3]
CC1=C2C3OC(=O)C(C)C3(O)CCC2(C)CCC1O (centres undefined) | -10.7% | inactive | inactive |  |  | 
CC1=C2C=C(CO)C(CO)CCC2(C)CCC1=O (centres undefined) | 3.82% | inactive | inactive |  |  | 
CC(CCC1(O)OC2CC3C4CCC5CC(O[C@@H]6O[C@H](CO)[C@@H](O)[C@H](O)[C@H]6O[C@@H]6OC[C@@H](O)[C@H](O)[C@H]6O)C(O)CC5(C)C4CCC3(C)C2C1C)CO[C@@H]1O[C@H](CO)[C@@H](O)[C@H](O)[C@H]1O (some centres undefined) | -5.36% | inactive | inactive |  |  | 
COc1ccc(Sc2ccc(NC(=O)c3ccccc3Cl)cc2C#N)cc1 | 20.3% | inactive | inactive |  |  | 
CC(C#N)C(C)O[C@@H]1O[C@H](CO)[C@@H](O)[C@H](O)[C@H]1O (some centres undefined) | 24.1% | inactive | inactive |  |  | 
Cn1nccc1-c1ccccc1Oc1ccc(S(=O)(=O)Nc2nccs2)cc1C#N | 3.67% | inactive | inactive |  |  | 
Nc1ncnc2c([C@@H]3N[C@H](CO)[C@@H](O)[C@H]3O)c[nH]c12 | -8.93% | inactive | inactive |  |  | 
COc1c(C)c(OCC(O)C(C)(C)O)cc2c1COC2=O (centres undefined) | 5.34% | inactive | inactive |  |  | 
CC1(C)SC2C(NC(=O)[C@H](NC(=O)N3CCNC3=O)c3ccccc3)C(=O)N2C1C(=O)O (some centres undefined) | 17% | inactive | inactive |  |  | 
CC/C=C(\C(=O)N[C@@H]1C(=O)N2C(C(=O)OCOC(=O)C(C)(C)C)=C(COC(N)=O)CS[C@H]12)c1csc(N)n1 | 2.82% and -18.4% | inactive | inactive |  |  | 
C=C1C(=O)O[C@@H]2[C@H]1CCC(C)=C1CCC(=O)O[C@]12C |  | inactive | inactive | 12 µM (active) |  | 
O=C(/C=C/c1ccc(O)cc1)O[C@H]1[C@H](OC2CCCCC2O)O[C@H](CO)[C@@H](O)[C@@H]1O (some centres undefined) | -11.5% | inactive | inactive |  |  | 
C/C(=C\CC[C@@H](C)[C@H]1CC(O)[C@@]2(C)C3CC[C@H]4C(C)(C)[C@@H](OC5OCC(O)C(O)C5OC5OC(CO)C(O)C(O)C5O)CC[C@@]45C[C@@]35CC(O)[C@]12C)C(=O)O (some centres undefined) | -16.8% | inactive | inactive |  |  | 
CCC(C)C(=O)O[C@H]1CCC=C2C=C[C@H](C)[C@H](CC[C@@H](O)C[C@@H](O)CC(=O)O)[C@H]21 (some centres undefined) | -32.8% | inactive | inactive |  |  | 
C/C=C/C=C/C=C/C(=O)O[C@@H]1[C@@H](OC)C2=C(C(=O)N(C(CCC(=O)O)C(=O)O)C2)[C@@]2(C)CCCC(C)(C)[C@H]12 (some centres undefined) | -27.5% | inactive | inactive |  |  | 
C=C[C@]1(C)C[C@H](O)[C@H]2C(=C)C(=O)O[C@@H]2[C@H]1C(=C)CO | 17.9% | inactive | inactive |  |  | 
CCCCCCCOc1cc2c(cc1/C(C)=C/c1ccc(C(=O)O)cc1)C(C)(C)CCS2(=O)=O | 3% | inactive | inactive |  |  | 
COc1cc(C)c(C(=O)OC2C(C)OC(OC3CCC(C)C4C3C=C(C)C3/C(C)=C\CC/C(C)=C/C5(C)C=C(C(=O)O)C(C)CC56OC(=O)/C(=C(\O)C34C)C6=O)C(O)C2O)c(OC)c1 (centres undefined) | 10.7% | inactive | inactive |  |  | 
COC1=CC(=O)C=C(C)C12Oc1c(Cl)c(OC)cc(OC)c1C2=O (centres undefined) | 1.53% | inactive | inactive |  |  | 
COc1c(C)c(OCC=C(C)C)cc2c1COC2=O | -0.763% | inactive | inactive |  |  | 
COC1CC(OC2CCC3(C)C(=CCC4C3C(OC(C)=O)C(OC(=O)/C=C/c3ccccc3)C3(C)C(C(C)O)CCC43O)C2)OC(C)C1OC1CC(OC)C(OC2OC(C)C(OC3OC(CO)C(O)C(O)C3O)C(OC)C2O)C(C)O1 (centres undefined) | 2.29% |  |  |  | 13.8% [at 11.2 µM] | 9.46% [at 11.2 µM]
O=C(CSc1nc2ccccc2c(=O)n1-c1ccccc1)Nc1ccc2c(c1)CCC2 | 5.67% | inactive | inactive |  |  | 
COc1ccc(OC2OC(CO[C@@H]3O[C@@H](C)[C@H](O)[C@@H](O)[C@H]3O)C(O)C(O)C2O)cc1OC (some centres undefined) | 8.4% | inactive | inactive |  |  | 
COc1c2ccoc2cc2oc(CO[C@@H]3O[C@H](CO)[C@@H](O)[C@H](O)[C@H]3O)cc(=O)c12 | -23.2% | inactive | inactive |  |  | 
CN1[C@@H]2CC[C@H]1CC(OC(=O)c1c[nH]c3ccccc13)C2 (some centres undefined) | -6.21% and -7.16% | inactive | inactive |  |  | 
CCCn1cc2c(nc(NC(=O)Nc3ccc(OC)cc3)n3nc(-c4ccco4)nc23)n1 | 9.07% | inactive | inactive |  |  | 
C[C@@H]1CCC2C(C)(C)[C@H](O)CC[C@]2(C)[C@@]12Cc1c(O)cc3c(c1O2)CN([C@@H](CCC(=O)O)C(=O)O)C3=O (some centres undefined) | -9.16% | inactive | inactive |  |  | 

SMILES | activation [1] | Potency [2] | Potency [3] | Potency [1] | activity change, negative = inhibition [2] | activity change, negative = inhibition [3]
COc1cccc(-c2cn(-c3ccc(CCN4CCC(O)CC4)cc3)c3ncnc(N)c23)c1 |  | inactive | inactive | 6.01 µM (active) |  | 
CC12CC(O)C(O)C=C1c1cc(O)cc(O)c1C(=O)O2 (centres undefined) | -7.63% | inactive | inactive |  |  | 
C/C=C\NC(=O)C1NC(=O)C(CC(N)=O)NC(=O)C(NC(=O)C(=O)C(C)CC)Cc2ccc(O)c(c2)-c2cccc3c2NC(=O)C3(O)C1O (centres undefined) | 3.82% | inactive | inactive |  |  | 
C[C@@H]1CC[C@]2(C(=O)O)CC[C@]3(C)C(=CCC4[C@@]5(C)CC[C@H](O)[C@](C)(C(=O)O)C5CC[C@]43C)C2[C@]1(C)O (some centres undefined) | 8.4% | inactive | inactive |  |  | 
CCOC(=O)[C@H](CCc1ccccc1)N[C@@H](C)C(=O)N1C2CCCCC2C[C@H]1C(=O)O (some centres undefined) | -7% | inactive | inactive |  |  | 
COc1cc(-c2nc(N[C@H](CO)Cc3ccccc3)ccc2C(=O)NCCOc2ccccc2)cc(OC)c1OC | -11.9% | inactive | inactive |  |  | 
CC1CC(C(O)C(C)(C)O)OC2CC3(C)C4(C)CCC5C(C)(C)C(=O)CCC5(C)C4CCC3(O)C12O (centres undefined) | -11.5% | inactive | inactive |  |  | 
COc1cc(O)c(C(=O)CCc2ccc(O)cc2)c(O[C@@H]2O[C@H](CO)[C@@H](O)[C@H](O)[C@H]2O)c1 |  | inactive | inactive | 7.38 µM (active) |  | 
C[C@@]1(C(=O)O)CCC[C@@]2(C)C3=CC[C@H]4C[C@@]3(CC[C@H]12)CC4(O)CO (some centres undefined) | -2.29% | inactive | inactive |  |  | 
CC1=C2C3OC(=O)C(C)C3(O)CCC2(C)CCC1=O (centres undefined) | -20.5% | inactive | inactive |  |  | 
CC1=C2C[C@@]3(C)C(CCC[C@@H]3C)C(O)C2(O)OC1=O (some centres undefined) | 0% | inactive | inactive |  |  | 
COC(=O)CC(O)CC(O)/C=C/c1c(C)ccc2c1C(O)CC(C)C2 (centres undefined) | -14.5% | inactive | inactive |  |  | 
C/C=C/C=C/C=C/C(=O)OC1C=C2C(O)OC(=O)[C@]2(O)[C@@]2(C)CCCC(C)(C)[C@H]12 (some centres undefined) | -2.29% | inactive | inactive |  |  | 
CN(C)C(=O)C(=O)c1cn(C)c2cc(Cl)c(C(=O)N3CCC(Cc4ccc(F)cc4)CC3)cc12 | -10.7% | inactive | inactive |  |  | 
CC(C)=CCC[C@@](C)(O)[C@H]1CC[C@]2(C)[C@@H]1[C@H](O)CC1[C@@]3(C)CC[C@H](O[C@@H]4O[C@H](CO)[C@@H](O)[C@H](O)[C@H]4O[C@@H]4O[C@H](CO)[C@@H](O)[C@H](O)[C@H]4O)C(C)(C)[C@@H]3CC[C@]12C (some centres undefined) | -17.6% | inactive | inactive |  |  | 
C/C(=C\CCC(C)(O)c1ccc(C)cc1)C(=O)O (centres undefined) | -12.2% | inactive | inactive |  |  | 
COC(=O)c1ccnc(-c2cc(C(=O)NCCc3ccccc3)ccn2)c1 | 3.67% | inactive | inactive |  |  | 
C[C@@H]1O[C@@H](O[C@H]2[C@H](O[C@H]3[C@H](O[C@H]4CC[C@@]5(CO)C(CC[C@]6(C)C5CC=C5C7CC(C)(C)C[C@@H](O)[C@]7(C)CC[C@]56C)C4(C)C)O[C@H](C(=O)O)[C@@H](O)[C@@H]3O)OC[C@@H](O)[C@@H]2O)[C@H](O)[C@H](O)[C@H]1O (some centres undefined) | -15.3% | inactive | inactive |  |  | 
CC(=O)OC/C(=C/C(=O)O)CC[C@@H]1C(C=O)=CC[C@@H]2C(C)(C)CCC[C@@]12C | -32.8% | inactive | inactive |  |  | 
COc1ccc(C(=O)CC(=O)O)c2c1C=CC(C)(C)O2 | 23.2% | inactive | inactive |  |  | 
O=C(O)c1cccc(-c2ccc(-c3cn(C(=O)N4CCCCC4Cc4ccccc4)nn3)cc2)c1 (centres undefined) | -9.67% | inactive | inactive |  |  | 
C=C1C(=O)OC2C=C(C)CC/C=C(\CO)CC(O)C12 (centres undefined) | 9.92% | inactive | inactive |  |  | 
C=CC(C)(O)C(O)CC1C(C)(O)C(O)C(O)C2C(C)(C)CCCC21C (centres undefined) | -20.6% | inactive | inactive |  |  | 
CC(=O)N[C@H](Cc1c[nH]c2ccccc12)C(=O)OCc1cc(C(F)(F)F)cc(C(F)(F)F)c1 | 14.3% | inactive | inactive |  |  | 
NC(=O)C(O[C@@H]1O[C@H](CO[C@@H]2O[C@H](CO)[C@@H](O)[C@H](O)[C@H]2O)[C@@H](O)[C@H](O)[C@H]1O)c1ccccc1 (some centres undefined) | -6.11% | inactive | inactive |  |  | 
C=C1C[C@]23C[C@H]1CC[C@H]2[C@@]1(C)CCC[C@@]2(C)C(=O)O[C@@H]([C@@H]3O)[C@@H]12 | 12.2% | inactive | inactive |  |  | 

— PubChem BioAssay (NCATS)
